About 83,000 compounds went through this panel and 20% of them were active in at least one assay; those are over-represented in the sample as a whole.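 A percent growth of 40 corresponds to 60% growth inhibition; 0 means no net growth; -100 means all cells died. Active threshold: below 10.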 Calls of active or inactive are those of the source.
Tests used:
Test in all cases: NCI-60 one-dose screen, 48 h (100 = growth as untreated, 0 = no growth, -100 = all killed)
Details in all cases: 10 µM
SK-MEL-2 melanoma = test system: SK-MEL-2 melanoma
SN12C renal = test system: SN12C renal
UO-31 renal = test system: UO-31 renal
TK-10 renal = test system: TK-10 renal
ACHN renal = test system: ACHN renal
CAKI-1 renal = test system: CAKI-1 renal
A498 renal = test system: A498 renal
CCRF-CEM leukemia = test system: CCRF-CEM leukemia
MOLT-4 leukemia = test system: MOLT-4 leukemia
SR leukemia = test system: SR leukemia
RPMI-8226 leukemia = test system: RPMI-8226 leukemia
OVCAR-8 ovarian = test system: OVCAR-8 ovarian
OVCAR-5 ovarian = test system: OVCAR-5 ovarian
OVCAR-4 ovarian = test system: OVCAR-4 ovarian
SK-OV-3 ovarian = test system: SK-OV-3 ovarian
IGROV1 ovarian = test system: IGROV1 ovarian
OVCAR-3 ovarian = test system: OVCAR-3 ovarian
HS 578T breast = test system: HS 578T breast
NCI/ADR-RES ovarian = test system: NCI/ADR-RES ovarian
EKVX NSCLC = test system: EKVX NSCLC

Measured: growth

CNCCCNCCCN1C(=O)c2ccc3c4c(ccc(c24)C1=O)C(=O)N(CCCNCc1ccccc1OC)C3=O
inactive: UO-31 renal 18.2% | ACHN renal 16.6% | CAKI-1 renal 24.6% | A498 renal 28.8% | SK-OV-3 ovarian 36.8% | NCI/ADR-RES ovarian 63%
active: SK-MEL-2 melanoma -49.9% | SN12C renal 2.51% | TK-10 renal -14% | CCRF-CEM leukemia 4.62% | MOLT-4 leukemia -23.8% | SR leukemia -0.146% | RPMI-8226 leukemia -16.2% | OVCAR-8 ovarian -31.9% | OVCAR-5 ovarian 5.23% | OVCAR-4 ovarian -91.5% | IGROV1 ovarian -40.7% | OVCAR-3 ovarian -17.6% | HS 578T breast 4.28%

CC(=O)OCC(COC(C)=O)(COC(C)=O)COC(C)=O
inactive: SK-MEL-2 melanoma 101% | SN12C renal 108% | UO-31 renal 84.7% | TK-10 renal 108% | ACHN renal 110% | CAKI-1 renal 103% | A498 renal 73.4% | CCRF-CEM leukemia 103% | MOLT-4 leukemia 93.5% | SR leukemia 86.6% | RPMI-8226 leukemia 97.6% | OVCAR-8 ovarian 103% | OVCAR-5 ovarian 102% | OVCAR-4 ovarian 112% | SK-OV-3 ovarian 99.6% | IGROV1 ovarian 104% | OVCAR-3 ovarian 103% | HS 578T breast 101% | NCI/ADR-RES ovarian 106%

CC(C)/C=N/NC(N)=S
inactive: SK-MEL-2 melanoma 103% | SN12C renal 85.5% | UO-31 renal 72.4% | TK-10 renal 109% | ACHN renal 90.6% | CAKI-1 renal 89% | A498 renal 82.7% | CCRF-CEM leukemia 28.9% | MOLT-4 leukemia 64.9% | SR leukemia 51.9% | RPMI-8226 leukemia 60.4% | OVCAR-8 ovarian 62.9% | OVCAR-5 ovarian 78.7% | OVCAR-4 ovarian 46.1% | SK-OV-3 ovarian 110% | IGROV1 ovarian 34% | OVCAR-3 ovarian 53% | HS 578T breast 90.7% | NCI/ADR-RES ovarian 75%

CCCCCCCCCCSC(=N)N (tested in a mixture with another compound)
inactive: SK-MEL-2 melanoma 81.2% | EKVX NSCLC 74.8% | UO-31 renal 64.4% | TK-10 renal 90.1% | CAKI-1 renal 87.9% | A498 renal 80.1% | CCRF-CEM leukemia 56.2% | MOLT-4 leukemia 43.9% | RPMI-8226 leukemia 38% | OVCAR-8 ovarian 81.6% | OVCAR-5 ovarian 101% | OVCAR-4 ovarian 90% | SK-OV-3 ovarian 85.9% | IGROV1 ovarian 68% | OVCAR-3 ovarian 76.1% | HS 578T breast 81.9% | NCI/ADR-RES ovarian 82.5%

COc1cc(/C=C/C(=O)c2cc(-c3ccc(C(F)(F)F)cc3)ccc2O)cc(OC)c1OC
active: CCRF-CEM leukemia 7.45% | RPMI-8226 leukemia -9.06%
inactive: SK-MEL-2 melanoma 70.1% | SN12C renal 66.7% | UO-31 renal 46.7% | TK-10 renal 98% | ACHN renal 68.4% | CAKI-1 renal 47.2% | A498 renal 82.6% | MOLT-4 leukemia 15.5% | SR leukemia 23.4% | OVCAR-8 ovarian 64.1% | OVCAR-5 ovarian 99.6% | OVCAR-4 ovarian 64.6% | SK-OV-3 ovarian 81.5% | IGROV1 ovarian 75.3% | OVCAR-3 ovarian 74.1% | HS 578T breast 59.4% | NCI/ADR-RES ovarian 65.9%

Cc1ccc(C)c(S(=O)(=O)NC2c3ccccc3Oc3ccccc32)c1
inactive: SK-MEL-2 melanoma 101% | EKVX NSCLC 100% | TK-10 renal 90.7% | ACHN renal 82.3% | CAKI-1 renal 88.7% | A498 renal 90.9% | CCRF-CEM leukemia 73.7% | MOLT-4 leukemia 89.3% | SR leukemia 63% | RPMI-8226 leukemia 98.2% | OVCAR-8 ovarian 90.6% | OVCAR-5 ovarian 103% | OVCAR-4 ovarian 92.6% | SK-OV-3 ovarian 102% | IGROV1 ovarian 96% | OVCAR-3 ovarian 95.9% | HS 578T breast 107% | NCI/ADR-RES ovarian 88.5%

C/C(=N/NC(=O)c1sc(=S)n(C)c1N)c1cc2cc(Cl)ccc2o1
inactive: SK-MEL-2 melanoma 98.9% | EKVX NSCLC 98.5% | TK-10 renal 101% | ACHN renal 96% | CAKI-1 renal 117% | MOLT-4 leukemia 76.5% | RPMI-8226 leukemia 87.3% | OVCAR-8 ovarian 14.3% | OVCAR-5 ovarian 101% | OVCAR-4 ovarian 117% | SK-OV-3 ovarian 102% | IGROV1 ovarian 51.6% | OVCAR-3 ovarian 110% | NCI/ADR-RES ovarian 104%
active: A498 renal -3.76% | HS 578T breast 5.99%

O=C1/C(=C/c2ccc([N+](=O)[O-])s2)Oc2ccc(Cl)cc21
active: SK-MEL-2 melanoma -53.7% | SN12C renal -54.3% | UO-31 renal -89.4% | TK-10 renal -32.7% | ACHN renal -71.1% | CAKI-1 renal -29.9% | A498 renal 9.57% | CCRF-CEM leukemia 2.86% | MOLT-4 leukemia -15.7% | SR leukemia 1.07% | RPMI-8226 leukemia 0.77% | OVCAR-8 ovarian 1.27% | OVCAR-5 ovarian -80.6% | OVCAR-4 ovarian -76.5% | SK-OV-3 ovarian 7.47% | IGROV1 ovarian -67.9% | OVCAR-3 ovarian -68.8% | NCI/ADR-RES ovarian 4.88%
inactive: HS 578T breast 17.6%

COc1ccc(/C=C2\SC(=S)N(CCCN3CCOCC3)C2=O)c(OC)c1
inactive: SK-MEL-2 melanoma 99% | SN12C renal 93.8% | UO-31 renal 86.8% | TK-10 renal 104% | ACHN renal 98% | CAKI-1 renal 94.4% | A498 renal 102% | CCRF-CEM leukemia 75.7% | MOLT-4 leukemia 94.4% | SR leukemia 72.5% | RPMI-8226 leukemia 78.4% | OVCAR-8 ovarian 96.1% | OVCAR-5 ovarian 104% | OVCAR-4 ovarian 91.1% | SK-OV-3 ovarian 105% | IGROV1 ovarian 115% | OVCAR-3 ovarian 103% | HS 578T breast 99.1% | NCI/ADR-RES ovarian 92.6%

CCOC(=O)c1ccc(N(C=O)CCC(=O)CCl)cc1
inactive: SK-MEL-2 melanoma 15.3% | OVCAR-4 ovarian 18.8% | SK-OV-3 ovarian 30.7% | HS 578T breast 33.2% | NCI/ADR-RES ovarian 21.4%
active: SN12C renal 7.96% | UO-31 renal -86.3% | TK-10 renal -18% | ACHN renal -37.4% | CAKI-1 renal -19.9% | A498 renal -13.5% | CCRF-CEM leukemia -31.4% | MOLT-4 leukemia -13.7% | SR leukemia 5.14% | RPMI-8226 leukemia -20.4% | OVCAR-8 ovarian 3.69% | OVCAR-5 ovarian 4.98% | IGROV1 ovarian 2.75% | OVCAR-3 ovarian -5.41%

O=C(C=P(c1ccccc1)(c1ccccc1)c1ccccc1)c1ccc(Br)cc1
inactive: SK-MEL-2 melanoma 94.3% | SN12C renal 96.5% | UO-31 renal 53.7% | TK-10 renal 95% | ACHN renal 78.7% | CAKI-1 renal 84.3% | A498 renal 64.3% | CCRF-CEM leukemia 55% | SR leukemia 56.6% | RPMI-8226 leukemia 47.4% | OVCAR-8 ovarian 89.1% | OVCAR-5 ovarian 104% | OVCAR-4 ovarian 95.5% | SK-OV-3 ovarian 108% | IGROV1 ovarian 91.4% | OVCAR-3 ovarian 64.5% | HS 578T breast 107% | NCI/ADR-RES ovarian 79.9%
active: MOLT-4 leukemia 0.436%

COc1ccccc1NC1=C(N2CCCCC2)C(=O)c2ccccc2C1=O
inactive: SK-MEL-2 melanoma 98.2% | SN12C renal 84.6% | UO-31 renal 75.3% | TK-10 renal 96.2% | ACHN renal 88% | CAKI-1 renal 85.8% | A498 renal 39.4% | CCRF-CEM leukemia 72.5% | MOLT-4 leukemia 58.8% | SR leukemia 76.3% | RPMI-8226 leukemia 40.2% | OVCAR-8 ovarian 84.7% | OVCAR-5 ovarian 96.2% | OVCAR-4 ovarian 69.7% | SK-OV-3 ovarian 102% | IGROV1 ovarian 100% | OVCAR-3 ovarian 87% | HS 578T breast 93.3% | NCI/ADR-RES ovarian 87.3%

COc1cccc2c1C(=O)c1c(O)c3c(c(O)c1C2=O)C[C@@](O)(C(=O)COC(=O)c1ccccc1)C[C@@H]3OC1CC(N)C(O)C(C)O1 (some centres not stated)
active: SK-MEL-2 melanoma -92% | SN12C renal -86% | UO-31 renal -93.1% | TK-10 renal -79.8% | ACHN renal -95.6% | CAKI-1 renal -89.3% | A498 renal -66.2% | CCRF-CEM leukemia -54% | MOLT-4 leukemia -66% | SR leukemia -43.7% | RPMI-8226 leukemia -66.4% | OVCAR-8 ovarian -77.3% | OVCAR-5 ovarian -94.9% | OVCAR-4 ovarian -87.9% | SK-OV-3 ovarian -72.8% | IGROV1 ovarian -75.2% | OVCAR-3 ovarian -93.6% | HS 578T breast -41.6%
inactive: NCI/ADR-RES ovarian 22.5%

O=C1/C(=C/c2ccc(O)cc2)CSc2ccc(Cl)cc21
inactive: SK-MEL-2 melanoma 97.8% | SN12C renal 81.5% | UO-31 renal 73.1% | TK-10 renal 103% | ACHN renal 88.9% | CAKI-1 renal 79.9% | A498 renal 99.5% | CCRF-CEM leukemia 12.4% | MOLT-4 leukemia 22.3% | SR leukemia 62.7% | RPMI-8226 leukemia 98.2% | OVCAR-8 ovarian 89.8% | OVCAR-5 ovarian 95.2% | OVCAR-4 ovarian 94.9% | SK-OV-3 ovarian 105% | IGROV1 ovarian 16.7% | OVCAR-3 ovarian 90.4% | HS 578T breast 71.1% | NCI/ADR-RES ovarian 82.2%

Cc1cc(Nc2cccc(F)c2)nc(NCc2ccccc2)n1
active: RPMI-8226 leukemia -3.16% | OVCAR-3 ovarian 0.169%
inactive: SK-MEL-2 melanoma 19.8% | SN12C renal 16.7% | UO-31 renal 20.7% | TK-10 renal 35.7% | ACHN renal 17.1% | CAKI-1 renal 24.1% | A498 renal 24.4% | CCRF-CEM leukemia 12.8% | MOLT-4 leukemia 22.5% | SR leukemia 23% | OVCAR-8 ovarian 19.2% | OVCAR-5 ovarian 60.9% | OVCAR-4 ovarian 15.9% | SK-OV-3 ovarian 80.6% | IGROV1 ovarian 27.1% | HS 578T breast 68.4% | NCI/ADR-RES ovarian 11%

Cc1ccc2nc3[nH]c(=O)[nH]c(=O)c3c(N)c2c1
inactive: SK-MEL-2 melanoma 98% | SN12C renal 72.6% | UO-31 renal 54.9% | TK-10 renal 78.2% | ACHN renal 60.2% | CAKI-1 renal 58% | A498 renal 115% | CCRF-CEM leukemia 77.7% | MOLT-4 leukemia 86.6% | SR leukemia 95.6% | RPMI-8226 leukemia 89.8% | OVCAR-8 ovarian 88.5% | OVCAR-5 ovarian 92.9% | OVCAR-4 ovarian 81.7% | SK-OV-3 ovarian 86% | IGROV1 ovarian 75.1% | OVCAR-3 ovarian 101% | HS 578T breast 79.2% | NCI/ADR-RES ovarian 97.8%

CC1=CC2OC34COC3CC(OC(=O)C(F)(F)F)C4(C)C2(C)CC1 (configuration not stated)
inactive: SK-MEL-2 melanoma 104% | SN12C renal 98.4% | UO-31 renal 99.5% | TK-10 renal 101% | ACHN renal 98.4% | CAKI-1 renal 102% | A498 renal 79.6% | CCRF-CEM leukemia 101% | MOLT-4 leukemia 113% | SR leukemia 99.3% | RPMI-8226 leukemia 101% | OVCAR-8 ovarian 106% | OVCAR-5 ovarian 101% | OVCAR-4 ovarian 103% | SK-OV-3 ovarian 102% | IGROV1 ovarian 119% | OVCAR-3 ovarian 118% | HS 578T breast 97.7% | NCI/ADR-RES ovarian 105%

— PubChem BioAssay (NCI)
